L3MBTL1 block = qHTS Assay for the Inhibitors of L3MBTL1; Lethal(3)malignant brain tumor-like protein 1 (Homo sapiens), Q9Y468; AlphaScreen L3MBTL1–H3K9me1 peptide binding; Potency, µM (doses to about 57.1 µM), for inactives: top-dose activity, negative = inhibition, usual class: inhibitors; hit rate 0.66% among 230,000; AID 485360, 2010; also: % is scaled to controls: 0 for no effect and ±100 for the full control effect; nearly all actives have a fitted effect of over 60% in size
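L3MBTL1 (50 nM) pre-complexed 30 min with biotinylated H3(1-15)K9me1 peptide (75 nM), then compounds added for 30 min at room temperature; AlphaScreen streptavidin donor/nickel chelate acceptor beads (10 ug/mL final) read after 30 min dark incubation.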
BAZ2B inh = qHTS Assay for Inhibitors of BAZ2B; AlphaScreen BAZ2B-H3K14Ac peptide displacement; hit rate 4.4% among 360,000; AID 504333, 2011; Potency, µM (titrated, usually from 114 µM), for inactives: top-dose activity change, negative = inhibition, actives largely listed as inhibitors; also: % is scaled to controls: 0 for no effect and ±100 for the full control effect; nearly all actives have a fitted effect of over 60% in size
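Compounds, titrated to a top concentration of 110 uM, were incubated 30 min at room temperature with preformed BAZ2B/acetyl-K14 H3 peptide complex (50 nM each). Proximity signal was measured by AlphaScreen after 20 min with beads.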
Sfp PPTase inh = qHTS Assay for Inhibitors of Bacillus subtilis Sfp phosphopantetheinyl transferase (PPTase); Biochemical Sfp PPTase activity, qHTS; Potency, µM, for inactives: largest response in the series, negative = inhibition, hits mostly inhibitors; hit rate 3.5% among 310,000; AID 1490, 2009;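 also: the enzyme is Sfp with the accession as filed and its product quenches rhodamine fluorescence; 0% = enzyme reaction without inhibitor and -100% = no enzyme wells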
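Fluorescence-quenching assay with 15 nM Sfp, 5 uM rhodamine-CoA and 12.5 uM BHQ-2-labelled ybbR peptide in pH 7.6 Hepes/MgCl2 buffer. Enzyme was pre-incubated with compound for 15 min at room temperature. Rate was taken from the 30-min fluorescence change (525/598 nm).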
HP1b chromo inh = HTS for Inhibitors of HP1-beta Chromodomain Interactions with Methylated Histone Tails. hit rate 0.56% among 390,000. AlphaScreen HP1-beta / biotin-H3K9me3 peptide binding. Chromobox protein homolog 1 (Homo sapiens), P83916. Potency, µM (top dose mostly 114 µM), for the others: top-dose activity change, negative = inhibition, usual class: inhibitors; also: nearly all actives have a fitted effect of over 70% in size
Target sequence (P83916 whole entry, looked up): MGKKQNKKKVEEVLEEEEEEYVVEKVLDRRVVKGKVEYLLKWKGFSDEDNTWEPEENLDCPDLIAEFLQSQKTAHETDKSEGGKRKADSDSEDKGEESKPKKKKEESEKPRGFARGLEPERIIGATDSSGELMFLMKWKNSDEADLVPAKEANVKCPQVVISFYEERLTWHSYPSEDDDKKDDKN
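AlphaScreen: HP1-beta (50 nM) preformed 30 min with biotin-H3(1-18)K9me3 peptide (50 nM) in PBS pH 7.4, 0.01% Tween-20. Compound added for 30 min at RT, then streptavidin donor/nickel chelate acceptor beads (10 ug/mL) for 30 min.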
G9a block = qHTS Assay for Inhibitors of Histone Lysine Methyltransferase G9a; Histone-lysine N-methyltransferase EHMT2 (Homo sapiens), Q96KQ7; G9a H3K9 monomethylation, AlphaScreen, 2 h; Potency, µM (doses to about 102 µM), inactives show at the highest dose activity, negative = inhibition, hits mostly inhibitors; hit rate 8.8% among 350,000; also: % is scaled to controls: 0 for no effect and ±100 for the full control effect; nearly all actives have a fitted effect of over 75% in size
Target sequence (Q96KQ7 913-1193 limits assumed): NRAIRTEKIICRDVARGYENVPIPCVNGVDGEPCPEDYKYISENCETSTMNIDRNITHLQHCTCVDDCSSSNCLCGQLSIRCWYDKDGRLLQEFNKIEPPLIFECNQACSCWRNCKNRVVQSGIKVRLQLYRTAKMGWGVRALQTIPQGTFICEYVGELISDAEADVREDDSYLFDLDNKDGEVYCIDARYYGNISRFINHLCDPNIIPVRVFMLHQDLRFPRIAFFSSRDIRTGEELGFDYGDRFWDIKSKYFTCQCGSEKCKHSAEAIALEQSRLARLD
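Methyltransferase reactions run at room temperature for 2 h (20 nM enzyme, 500 nM biotin-H3K9 peptide, 20 uM SAM) after a 15 min compound preincubation; product detected by AlphaScreen beads and anti-H3K9me1 antibody.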
JMJD2A Tudor inh = qHTS Assay for Inhibitors of JMJD2A-Tudor Domain; hit rate 4.4% among 390,000; AlphaScreen JMJD2A-Tudor / H3K4me3 peptide binding; AID 504339, 2011; Potency, µM (top dose mostly 114 µM), without a hit: top-dose activity change, negative = inhibition, most hits filed as inhibitors; Lysine-specific demethylase 4A (Homo sapiens), O75164; also: % is scaled to controls: 0 for no effect and ±100 for the full control effect; nearly all actives have a fitted effect of over 50% in size
* = called active by the depositor; u = inconclusive; x = not tested or not shown; ! = a repeat was not active; [ ] = remark or other dose. A selection: hits, their analogues and other compounds. The true share with any hit is near 12%. Calls follow the shape of the dose curve; as a rule, active = well fitted curve in the direction sought with a large enough effect; inconclusive = small, poorly fitted or top-dose-only effect, or another doubt; inactive = no such curve, though single readings can be large; an effect the other way counts as inactive or inconclusive. Potency is read from the fitted curve at half-maximal effect.

SMILES | L3MBTL1 block | BAZ2B inh | Sfp PPTase inh | HP1b chromo inh | G9a block | JMJD2A Tudor inh
CCN(CC)c1ccc(Nc2nc(Cl)ncc2Br)cc1 | x | 35µM* | -24% | u | 10µM* | 28µM*
COc1ccc(NCc2ccc3c(c2)OCO3)cc1Cl | -28% | 40µM* | -14% | u | u | 45µM*
COc1cc(-c2[nH]ncc2CN2CCSCC2)cc(OC)c1OC | -6% | -3% | 12% | -2% | -3% | -7%
O=C(Cn1cnc([N+](=O)[O-])c1)Nc1ccc(F)c(Cl)c1 | x | -13% | -19% | 4% | 50µM* | -13%
CCCCn1c(SCC(=O)OCC)nc2c1c(=O)[nH]c(=O)n2C | 8% | 8% | -21% | -10% | 10µM* | -18%
COc1cccc(OC)c1OCCCN1CCC(Cc2ccccc2)CC1 | x | -35% | -14% | u | 25µM* | 20µM*
COc1cc(OC)cc(C(=O)OCC(=O)Nc2ccc(N3CCCCC3)cc2)c1 | x | -6% | 2% | 30% | 10µM* | 0%
CC1CC(=O)C2=C(C1)Nc1ccccc1SC2c1ccc(F)cc1 (stereo not drawn) | 2% | -26% | 1% | 36% | 1%[59 µM] | -11%
CC[C@H](C)/C=C(C)/C=C/C(=O)Cc1cc(O)c(C)c(O)c1C=O | x | u | 89µM* | -24% | u | u
O=C(C[n+]1ccccc1)N/N=C/c1ccc(C(=O)O)cc1 | -16% | 79µM* | x | 52% | u | -30%
C[C@H]1CC[C@H]2C(=O)N3[C@H](c4cccc(N5CCCC5=O)c4)[C@@H](C)CC[C@H]3C(=O)N2[C@@H]1c1cccc(N2CCCC2=O)c1 | -5% | -38% | -17% | x | 50µM* | x
Cc1ccc(S(=O)(=O)N2CCN(C(=O)c3ccc(N4CCCCC4)c([N+](=O)[O-])c3)CC2)cc1 | x | u | 13% | -20% | 32µM* | u
O=C1c2ccccc2C(Nc2ccc(F)c(Cl)c2)N1Cc1ccco1 (stereo not drawn) | -5% | u | 32µM* | 15% | 45µM* | -30%
COc1ccc(-c2csc(-c3ccccc3)n2)c(OC)c1 | x | 77% | 0% | 169% | 38% | 51%
CCOC(=O)N1CCN(C(=S)NC(=O)c2nn(C)cc2Br)CC1 | 15% | -7% | u | 33% | u | -22%
Fc1ccc([C@@H]2CCNC[C@H]2COc2ccc3c(c2)OCO3)cc1 | -16% | u | -8% | u | 24µM* | u
Nc1nc(NC(=O)/C=C\C(=O)O)nn1-c1ccccc1 | x | 22µM* | -8% | 43% | 4% | -17%[11.4 µM]
CCN1C(=NCC(C)C)N[C@@H](c2cccc(C(F)(F)F)c2)C(C(=O)OC)=C1C | 21% | u | -1% | 31% | 7%[12.7 µM] | 18µM*
COc1cc(C(CC(=O)NCc2ccc(F)cc2)N2Cc3ccccc3C2=O)cc(OC)c1OC (stereo not drawn) | x | -8% | x | 18% | -6%[59 µM] | -4%
Cc1ccc2nc(CSc3nnc(-c4ccco4)n3-c3ccccc3)cc(=O)n2c1 | x | x | x | 12% | x | u
Cc1cc(-c2ccccc2)c(C#N)c(=S)[nH]1 | 2% | -9% | 28µM* | 79µM* | 1.3µM* | 6.3µM*
CCOC(=O)c1cc(=O)n(-c2ccc(Cl)cc2C)[nH]1 | 5% | -29% | -19% | 18% | 13µM* | -16%
CCCN1CCc2c(sc3nc(SCC)n(-c4ccccc4)c(=O)c23)C1 | x | -9% | -13% | -19% | u | -36%
CCOc1cccc(C(=O)Nc2cc(C)ccc2NC(=O)c2ccco2)c1 | x | u | 2% | 16% | x | -26%
CCOc1ccc(NC(=O)Cc2ccccc2)c([N+](=O)[O-])c1 | 5µM* | u | 11% | 3% | -16%[59 µM] | -19%[57.1 µM]
SMILES | L3MBTL1 block | BAZ2B inh | Sfp PPTase inh | HP1b chromo inh | G9a block | JMJD2A Tudor inh
COc1ccccc1CNCC(=O)Nc1ccc(C#N)cc1 | x | 50µM* | -19% | -21% | 5.6µM* | u
COc1ccc(-c2nc(CSCC(=O)NCCCN3CCCC3=O)c(C)o2)cc1 | x | 2% | 5% | 36% | -1% | 3%
COC(=O)c1ccc(OCC2c3cc(OC)c(OC)cc3CCN2C(=O)c2ccc(OC)cc2)cc1 (stereo not drawn) | x | u | x | -22% | -47%[59 µM] | -34%
CCN(CC)C(=O)CC(c1ccc(N(C)C)cc1)c1c(O)cc(OC)cc1OC (stereo not drawn) | x | u | -8% | -16% | u | 50µM*
Cc1ccc(S(=O)(=O)N2[C@@H](c3ccc(Cl)cc3)C(C(=O)O)=CC[C@H]2c2ccc(C(C)C)cc2)cc1 | -7% | 79µM* | x | 15% | 15%[2.33 µM] | -18%
O=C(CCN1C(=O)c2cccc([N+](=O)[O-])c2C1=O)Nc1nccs1 | -26% | -8% | -16% | 11% | 40µM* | -22%
Fc1ccc(-c2cc(-c3ccccc3)c3c(n2)-c2cc(F)ccc2OC3)cc1 | x | 0% | x | 69% | 17%[59 µM] | 14%
CS(=O)(=O)c1nc(-c2ccco2)cc(C(F)(F)F)n1 | -2% | -1% | -10% | x | 32µM* | x
O=C(Cl)CCCCCCCC(=O)Cl | x | x | -3% | x | x | x
CCOC(=O)c1cc(-c2ccccc2)sc1NC(=O)CC | 14% | 10% | -21% | u | 56µM* | -32%[57.1 µM]
O=C(NNC(=S)Nc1ccc(F)c(Cl)c1)c1ccccc1Br | 7% | 0% | 56µM* | -1% | -39%[12.7 µM] | -35%
COC(=O)CC(N)c1ccc(Br)cc1 (stereo not drawn) | 7% | -2% | 18% | 30% | -40% | 7%
Cc1ccc(CN2CCSc3ccc(C(=O)N4CCN(c5cccc(C)c5C)CC4)cc32)cc1 | x | -21% | x | 17% | -35%[59 µM] | -27%
O=C(Nc1ccc(C(=O)O)cc1)/C(=C\c1ccc2c(c1)OCO2)NC(=O)c1ccc(Br)o1 | x | -4% | 6% | -13% | 2% | 45µM*
CCOC(=O)N/N=C1/C[C@@H](O)[C@@H](O)[C@@H]2[C@@H]3C(=O)N(C4CCCCC4)C(=O)[C@H]3CC[C@@H]12 | x | x | 2% | x | x | x
Cn1c(SCc2cccc(F)c2)nc2c([nH]c3ccccc32)c1=O | x | -2% | x | 8%[57 µM] | 17%[59 µM] | -8%
O=C(CNCc1ccc(Cl)cc1)N1CCc2ccccc2C1 | x | u | -2% | -34% | -4% | 22µM*
